Assay outcomes: PubChem, several laboratories
This is a sample that favours compounds with a hit; in the whole collection about 1.8% have one here.
UBC13 polyUb – UBC13 polyubiquitin chain formation inhibitors, primary screen, biochemical, TR-FRET, uHTS; inhibition, % at 20 µM; 0.47% of 330,000 active; AID 485273, 2010; in the data active = inhibition above about 45%, passing the limit was not always enough; inconclusive = no clear call, values can overlap the other calls
Target sequence (P61088 whole entry, looked up): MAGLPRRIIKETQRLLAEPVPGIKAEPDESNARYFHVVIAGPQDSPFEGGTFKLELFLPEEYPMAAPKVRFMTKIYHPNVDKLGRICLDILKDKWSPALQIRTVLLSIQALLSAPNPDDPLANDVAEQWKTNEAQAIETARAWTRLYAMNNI
MBD2 inh – inhibitors of MBD2 binding to methylated DNA, primary screen, biochemical, TR-FRET, DNA-binding domain, human; Methyl-CpG-binding domain protein 2 (Homo sapiens), Q9UBB5; AID 686964, 2013; MBD2 binding to methylated oligonucleotide; inhibition, % at 4.4 µM; 0.31% of 370,000 active; in the data active = inhibition above about 13%
Target sequence (Q9UBB5 whole entry, looked up, the tested form may be a part): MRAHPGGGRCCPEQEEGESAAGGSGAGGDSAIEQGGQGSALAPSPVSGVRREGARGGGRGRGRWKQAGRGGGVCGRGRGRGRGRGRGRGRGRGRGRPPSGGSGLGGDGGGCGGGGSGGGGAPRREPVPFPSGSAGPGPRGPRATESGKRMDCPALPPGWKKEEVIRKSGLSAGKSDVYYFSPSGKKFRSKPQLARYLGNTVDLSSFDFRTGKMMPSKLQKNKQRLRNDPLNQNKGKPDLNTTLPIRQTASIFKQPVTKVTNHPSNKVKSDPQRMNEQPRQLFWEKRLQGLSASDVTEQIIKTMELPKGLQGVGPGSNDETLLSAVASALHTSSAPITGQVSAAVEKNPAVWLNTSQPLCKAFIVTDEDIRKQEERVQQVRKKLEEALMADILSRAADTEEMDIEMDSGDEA
UHRF1 MBD2 ctr – UHRF1 methylated DNA binding inhibitors, primary screen, counter-screen for MBD2 inhibitor project, biochemical, TR-FRET, human UHRF1, single concentration; E3 ubiquitin-protein ligase UHRF1 (Homo sapiens), Q96T88; 0.75% of 370,000 active; UHRF1 binding to methylated oligo; inhibition, % at 4.4 µM; in the data active = inhibition above about 21%;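 note: UHRF1 SRA domain binding a hemimethylated CpG hairpin DNA probe; 0% = median of test compound wells and 100% = reference inhibitor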
Neddylation inh – inhibitors of cullin neddylation, primary screen, biochemical, TR-FRET, uHTS, NAE and Ubc12; NEDD8-conjugating enzyme Ubc12 (Homo sapiens) + NEDD8-activating enzyme E1 regulatory …; 0.58% of 360,000 active; calls only at 25 µM; AID 651699, 2012; in the data active = inhibition above about 36%
Casp3 UBC13 ctr – CASP3 inhibitor validation, counterassay for project on UBE2N polyubiquitination blockers, biochemical, one dose | shares compounds with UBC13 polyUb | Recombinant caspase-3, Caspase-Glo 3/7 luminescence, 60 min | inhibition, % at 20 µM | 4% of 1,400 active | AID 488856, 2010;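 active = mean inhibition across replicates above about 26%, limit read from the data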;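 note: plate controls were DMSO with caspase-3 for no effect and DMSO wells lacking enzyme for full effect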
UBC13 confirm – UBC13 polyubiquitination inhibitors, single-point retest, confirmation, biochemical, TR-FRET, single concentration; shares compounds with UBC13 polyUb; inhibition, % at 10 µM; 68% of 1,400 active; in the data active = inhibition above about 45%; inconclusive = no clear call, values can overlap the other calls
The depositor's hits bear a star.

How did CN(C)c1ncc([N+](=O)[O-])cc1C(F)(F)F do in these assays?
UBC13 polyUb: 0; MBD2 inh: 1; UHRF1 MBD2 ctr: -3; Neddylation inh: inactive

How did O=C(Nc1c(-c2ccccc2)[nH][nH]c1=O)c1cccc(C(F)(F)F)c1 do in these assays?
MBD2 inh: -1; UHRF1 MBD2 ctr: 2; Neddylation inh: inactive

How did Nc1nnc(SCC(=O)NCCOc2ccccc2)s1 do in these assays?
UBC13 polyUb: -14; MBD2 inh: 9; UHRF1 MBD2 ctr: 5; Neddylation inh: inactive

How did COc1ccc(OC)c(/C=C/C(=O)OCC(=O)c2c(N)n(C)c(=O)n(C)c2=O)c1 do in these assays?
UBC13 polyUb: 46*; MBD2 inh: 0; UHRF1 MBD2 ctr: 2; Casp3 UBC13 ctr: -4; UBC13 confirm: 43

What do the screens show for `CC[C@@H](C)[C@@H]1CN([C@@H](CN2CCC[C@H]2CN2C(N)=NC[C@H]2CC(C)C)C(C)C)C(=N)N1CCc1ccc(Cl)c(Cl)c1`?
UBC13 polyUb: 73*; MBD2 inh: 5; UHRF1 MBD2 ctr: 2; Neddylation inh: inactive; Casp3 UBC13 ctr: 3; UBC13 confirm: 86*

Results for COc1ccc(CNC[C@@H](CCCCN(C)Cc2ccc(OC)cc2)N2C[C@H](c3ccccc3)N(CCc3ccc(Cl)c(Cl)c3)C(=O)C2=O)cc1 ?
UBC13 polyUb: 93*; Neddylation inh: inactive; Casp3 UBC13 ctr: -2; UBC13 confirm: 74*

How did CN1CCN(CCCN2c3ccccc3Sc3ccc(C(F)(F)F)cc32)CC1 do in these assays?
UBC13 polyUb: 90*; MBD2 inh: 3; UHRF1 MBD2 ctr: 1; Neddylation inh: inactive; Casp3 UBC13 ctr: 1; UBC13 confirm: 98*

Results for CCN(C1CCCCC1)S(=O)(=O)c1cc(C)ccc1OC ?
UBC13 polyUb: -3; MBD2 inh: 1; UHRF1 MBD2 ctr: 4; Neddylation inh: inactive

Results for COc1cccc(NC(=O)Nc2cc(C(=O)NC(C)C)ccc2N2CC3CC(C2)c2cccc(=O)n2C3)c1 (centres undefined) ?
UBC13 polyUb: 2; MBD2 inh: -2; UHRF1 MBD2 ctr: 1; Neddylation inh: inactive

How did CCOc1ccc(/C=C/C(=O)Nc2ccc(C(N)=O)cc2)cc1OC do in these assays?
UBC13 polyUb: 26; MBD2 inh: 2; UHRF1 MBD2 ctr: -2

Results for Nc1ccc(OCCCc2c(N)nc(N)nc2N)cc1 ?
UBC13 polyUb: 47*; MBD2 inh: 2; UHRF1 MBD2 ctr: 1; Neddylation inh: inactive; Casp3 UBC13 ctr: 1; UBC13 confirm: 64*

What do the screens show for `Cc1c(NC(=O)CCCCCN2C(=O)c3ccccc3C2=O)c(=O)n(-c2ccccc2)n1C`?
UBC13 polyUb: 106*; MBD2 inh: 7; UHRF1 MBD2 ctr: 2; Neddylation inh: inactive; Casp3 UBC13 ctr: 0; UBC13 confirm: 110*

Results for CCO[C@H]1OC(C(=O)NCc2ccccc2)=C[C@@H](c2ccccc2)[C@@H]1CCCO ?
UBC13 polyUb: 50*; MBD2 inh: -1; UHRF1 MBD2 ctr: 0; Neddylation inh: inactive; Casp3 UBC13 ctr: 0; UBC13 confirm: 10

Results for O=C1OC[C@@H]2CCCN2C(=O)[C@@H](CC(=O)N(CCO)Cc2ccccc2)C/C=C\C[C@@H]1Cc1ccc(F)cc1 ?
UBC13 polyUb: 2; MBD2 inh: 4; UHRF1 MBD2 ctr: -2; Neddylation inh: inactive

How did COC(=O)c1c(NC(=O)c2ccc(OC(C)C)cc2)sc2c1CC(C)(C)NC2(C)C do in these assays?
UBC13 polyUb: 84*; MBD2 inh: 1; UHRF1 MBD2 ctr: -1; Neddylation inh: inactive; Casp3 UBC13 ctr: -2; UBC13 confirm: 60*

Results for Cc1ccc(Nc2nc(Cl)c(C=O)s2)cc1Cl ?
UBC13 polyUb: -6; MBD2 inh: 1; UHRF1 MBD2 ctr: -1; Neddylation inh: inactive

Results for O=C(Nc1ccccc1)N1CCN(c2nc(-c3ccccc3)ns2)CC1 ?
UBC13 polyUb: 49*; MBD2 inh: 1; UHRF1 MBD2 ctr: 0; Neddylation inh: inactive; Casp3 UBC13 ctr: -1; UBC13 confirm: 63*

Results for CCCS(=O)(=O)N1CCCC(C(=O)NC(C)c2ccc3c(c2)OCCO3)C1 (centres undefined) ?
UBC13 polyUb: -9; MBD2 inh: 8; UHRF1 MBD2 ctr: 5; Neddylation inh: inactive

What do the screens show for `COc1ccc(N2CCN(C(=O)c3ccc(S(=O)(=O)N4CCCCCC4)cc3)CC2)cc1`?
UBC13 polyUb: -6; MBD2 inh: -2; UHRF1 MBD2 ctr: -1; Neddylation inh: inactive

How did COc1ccccc1OCCNC(=O)c1cccc(S(=O)(=O)N2CCN(Cc3ccccc3)CC2)c1 do in these assays?
UBC13 polyUb: 70*; MBD2 inh: -2; UHRF1 MBD2 ctr: 0; Neddylation inh: inactive; Casp3 UBC13 ctr: -3; UBC13 confirm: 56*

How did CCOC(=O)/C(=C\C=C1/Sc2cc(OCC)c(OCC)cc2N1CC)C(C)=O do in these assays?
MBD2 inh: -9; UHRF1 MBD2 ctr: -14; Neddylation inh: inactive

How did COC1=CC(=O)CC(C)C12Oc1c(Cl)c(OC)cc(OC)c1C2=O (centres undefined) do in these assays?
UBC13 polyUb: 0; MBD2 inh: 1; UHRF1 MBD2 ctr: 1; Neddylation inh: inactive

Results for Oc1ccc(CN2CCN(Cc3ccccc3)CC2)c2cccnc12 ?
UBC13 polyUb: 66*; MBD2 inh: -3; UHRF1 MBD2 ctr: -2; Neddylation inh: inactive; Casp3 UBC13 ctr: 0; UBC13 confirm: 103*

Results for C1CCC(C(CC2CCCCN2)C2CCCCC2)CC1 (centres undefined) ?
UBC13 polyUb: 80*; MBD2 inh: -2; UHRF1 MBD2 ctr: -1; Neddylation inh: inactive; Casp3 UBC13 ctr: 0; UBC13 confirm: 66*

What do the screens show for `Cc1cc(N2CCN(C)CC2)nc2ccc(NC(=S)N3CCN(c4ccc(Cl)cc4)CC3)cc12`?
UBC13 polyUb: 76*; MBD2 inh: 2; UHRF1 MBD2 ctr: -1; Neddylation inh: inactive; Casp3 UBC13 ctr: 5; UBC13 confirm: 70*

What do the screens show for `Cc1nnc(NC(=O)CSc2nnc(CNC(=O)c3ccccc3)n2-c2ccccc2)s1`?
UBC13 polyUb: -1; MBD2 inh: -9; UHRF1 MBD2 ctr: 1; Neddylation inh: inactive

What do the screens show for `COc1cccc(/C=N/NC(=O)C(=O)N/N=C/c2cccc(OC)c2OC)c1OC`?
UBC13 polyUb: -13; MBD2 inh: 0; UHRF1 MBD2 ctr: -1; Neddylation inh: inactive

What do the screens show for `Cc1ccc(-c2ccc3nnc(SCC(=O)NCC4CCCO4)n3n2)cc1` (centres undefined)?
UBC13 polyUb: 7; MBD2 inh: -1; UHRF1 MBD2 ctr: -1; Neddylation inh: inactive
